# Where “and” joins values, the source holds several entries; their conditions need not be identical. Equal values may be shown once.
# Assay: viability loss with induced miR-34 in A549 – imaging, A549 dox-inducible miR-34, nuclei and caspase counts, primary screen (AID 1347080); further: test concentration not given here
# Details: A549 miR-34 inducible, Hoechst nuclei count, 48 h; measured here: relative caspase fold change +Dox/-Dox
row,Compound,fold change
1,NS(=O)(=O)c1nn2cc(-c3ccccc3)nc2s1,0.795
2,COc1oc(=O)c2cc(N)ccc2c1Cl,1.44
3,CN(N=O)C(=O)N[C@H]1C(O)O[C@H](CO)[C@@H](O)[C@@H]1O (stereo partly drawn),0.621
4,N[C@@H](C(=O)O)c1ccc(O)c(C(=O)O)c1,0.807
5,O=C(NC1CCN(Cc2ccccc2)CC1)c1ccc(I)cc1,0.815
6,CC(=O)N(OCc1ccccc1)[C@@H]1c2cc(C#N)ccc2OC(C)(C)[C@H]1O,0.973
7,c1ccc(Oc2nc(NC3CCCCC3)c3[nH]cnc3n2)cc1,1.13
8,CCOC(=O)C1CSC(Cc2ccc(OCc3ccc([N+](=O)[O-])cc3)cc2)N1 (stereo not drawn),1.54
9,COc1cccc(C=NC=Nc2cccc(OC)c2)c1,0.661
10,C[C@@H]1CC2C3CCC4=CC(=O)C=CC4(C)C3(F)[C@@H](O)CC2(C)C1(O)C(=O)CO (stereo partly drawn),0.753
11,CCCCCN=c1ccn(Cc2ccccc2)c2ccccc12,0.778
12,O=c1[nH]c2cc(Cl)ccc2c(O)c1-c1cccc(Oc2ccccc2)c1,0.827
13,N[C@@H](Cc1cc(CP(=O)(O)O)cc(-c2ccccc2Cl)c1)C(=O)O,1.52
14,CC(C)c1ccccc1S(=O)(=O)c1cc(N)c2ncccc2c1[N+](=O)[O-],1.36
15,CCn1c(=O)[nH]c2ccccc21,1.07
16,C[C@@H]1C(=O)OC2[C@H](O)C34[C@H]5C[C@@H](C(C)(C)C)[C@]36[C@@H](OC(=O)[C@@H]6O)O[C@@]4(C(=O)O5)[C@]21O (stereo partly drawn),0.53
17,OCCNCCCOc1cccc(Cl)c1Cl,0.846 and 1.42
18,CCCCC1CCC(c2nc(-c3ccncc3)no2)CC1 (stereo not drawn),0.608 and 1.14
19,Cc1ccc2c(=O)c3ccccc3n(CCCN)c2c1C,1.36
20,N[C@@H](C(=O)O)[C@@H](OCc1ccccc1)C(=O)O (racemic),1.02

row,Compound,fold change
1,NC(N)=Nc1ccc(Cl)cc1,0.891
2,CN1c2cc3c(cc2N=C(c2ccc(C(=O)O)cc2)c2ccccc21)C(C)(C)CCC3(C)C,2
3,C/C(=N\NC(=O)[C@@H]1C(=O)NC[C@H]1c1ccccc1)c1cccc(Br)c1,1.69
4,Cn1cccc1/C=C1\C(=O)NC(=O)c2ccccc21,1.16
5,O=C(/C=C/c1ccccc1)NC(NC(=S)Nc1cccc2cccnc12)C(Cl)(Cl)Cl (stereo not drawn),1.71
6,CN(Cc1ccccc1)C(=O)[C@H](Cc1ccc2ccccc2c1)NC(=O)[C@@H]1C[C@@H](O)CN1C(=O)c1cn(C)c2ccccc12,1.21
7,Nc1nc(Nc2ccccc2)nc2c1ncn2[C@@H]1O[C@H](CO)[C@@H](O)[C@H]1O,0.752
8,C[C@@H](CN1CCC(n2c(=O)[nH]c3cc(Cl)ccc32)CC1)NC(=O)c1ccc2ccccc2c1,0.89
9,COC(=O)c1sccc1S(=O)(=O)Nc1ccc(Nc2ccccc2)cc1OC,1.31
10,c1ccc2cc(C3=NCCN3)ncc2c1,0.685
11,COc1ccccc1N1CCN(CCN2C(=O)c3ccccc3C(C)(C)C2=O)CC1,1.01
12,CCCCN1CCC(CCC(=O)c2cc(Cl)c(N)cc2OC)CC1,1.12
13,N[C@H]1CCN(O)C1=O,0.709
14,NC(=NC1C2CC3CC(C2)CC1C3)Nc1ccc(I)cc1 (stereo not drawn),0.649
15,Cn1ccc2cc(NC(=O)Nc3cccnc3)ccc21,0.852
16,CC(=O)OCCNC(=O)c1cccnc1,0.614
17,N[C@H](C(=O)O)c1ccc(C(=O)O)c(O)c1,0.823
18,N[C@@H](Cn1ccc(=O)n(Cc2ccccc2C(=O)O)c1=O)C(=O)O,1.26
19,NC(C(=O)O)c1cc(O)ccc1Cl (stereo not drawn),0.855

# Same assay, conditions: A549 miR-34 inducible, Hoechst nuclei count, 48 h; measured here: total cells with miR-34 induction; stronger effect = lower value
row,Compound,cell count
1,NS(=O)(=O)c1nn2cc(-c3ccccc3)nc2s1,4960
2,COc1oc(=O)c2cc(N)ccc2c1Cl,8640
3,CN(N=O)C(=O)N[C@H]1C(O)O[C@H](CO)[C@@H](O)[C@@H]1O (stereo partly drawn),8770
4,N[C@@H](C(=O)O)c1ccc(O)c(C(=O)O)c1,8680
5,O=C(NC1CCN(Cc2ccccc2)CC1)c1ccc(I)cc1,6720
6,CC(=O)N(OCc1ccccc1)[C@@H]1c2cc(C#N)ccc2OC(C)(C)[C@H]1O,8320
7,c1ccc(Oc2nc(NC3CCCCC3)c3[nH]cnc3n2)cc1,7420
8,CCOC(=O)C1CSC(Cc2ccc(OCc3ccc([N+](=O)[O-])cc3)cc2)N1 (stereo not drawn),8250
9,COc1cccc(C=NC=Nc2cccc(OC)c2)c1,8640
10,C[C@@H]1CC2C3CCC4=CC(=O)C=CC4(C)C3(F)[C@@H](O)CC2(C)C1(O)C(=O)CO (stereo partly drawn),7230
11,CCCCCN=c1ccn(Cc2ccccc2)c2ccccc12,1550
12,O=c1[nH]c2cc(Cl)ccc2c(O)c1-c1cccc(Oc2ccccc2)c1,8760
13,N[C@@H](Cc1cc(CP(=O)(O)O)cc(-c2ccccc2Cl)c1)C(=O)O,9360
14,CC(C)c1ccccc1S(=O)(=O)c1cc(N)c2ncccc2c1[N+](=O)[O-],6170
15,CCn1c(=O)[nH]c2ccccc21,7770
16,C[C@@H]1C(=O)OC2[C@H](O)C34[C@H]5C[C@@H](C(C)(C)C)[C@]36[C@@H](OC(=O)[C@@H]6O)O[C@@]4(C(=O)O5)[C@]21O (stereo partly drawn),8430
17,OCCNCCCOc1cccc(Cl)c1Cl,5820 and 3550
18,CCCCC1CCC(c2nc(-c3ccncc3)no2)CC1 (stereo not drawn),5260 and 8140
19,Cc1ccc2c(=O)c3ccccc3n(CCCN)c2c1C,2370
20,N[C@@H](C(=O)O)[C@@H](OCc1ccccc1)C(=O)O (racemic),8010

row,Compound,cell count
1,NC(N)=Nc1ccc(Cl)cc1,8620
2,CN1c2cc3c(cc2N=C(c2ccc(C(=O)O)cc2)c2ccccc21)C(C)(C)CCC3(C)C,7660
3,C/C(=N\NC(=O)[C@@H]1C(=O)NC[C@H]1c1ccccc1)c1cccc(Br)c1,8430
4,Cn1cccc1/C=C1\C(=O)NC(=O)c2ccccc21,8530
5,O=C(/C=C/c1ccccc1)NC(NC(=S)Nc1cccc2cccnc12)C(Cl)(Cl)Cl (stereo not drawn),4630
6,CN(Cc1ccccc1)C(=O)[C@H](Cc1ccc2ccccc2c1)NC(=O)[C@@H]1C[C@@H](O)CN1C(=O)c1cn(C)c2ccccc12,6080
7,Nc1nc(Nc2ccccc2)nc2c1ncn2[C@@H]1O[C@H](CO)[C@@H](O)[C@H]1O,9880
8,C[C@@H](CN1CCC(n2c(=O)[nH]c3cc(Cl)ccc32)CC1)NC(=O)c1ccc2ccccc2c1,3940
9,COC(=O)c1sccc1S(=O)(=O)Nc1ccc(Nc2ccccc2)cc1OC,6450
10,c1ccc2cc(C3=NCCN3)ncc2c1,9570
11,COc1ccccc1N1CCN(CCN2C(=O)c3ccccc3C(C)(C)C2=O)CC1,7580
12,CCCCN1CCC(CCC(=O)c2cc(Cl)c(N)cc2OC)CC1,8560
13,N[C@H]1CCN(O)C1=O,8480
14,NC(=NC1C2CC3CC(C2)CC1C3)Nc1ccc(I)cc1 (stereo not drawn),2830
15,Cn1ccc2cc(NC(=O)Nc3cccnc3)ccc21,8400
16,CC(=O)OCCNC(=O)c1cccnc1,9480
17,N[C@H](C(=O)O)c1ccc(C(=O)O)c(O)c1,8860
18,N[C@@H](Cn1ccc(=O)n(Cc2ccccc2C(=O)O)c1=O)C(=O)O,8660
19,NC(C(=O)O)c1cc(O)ccc1Cl (stereo not drawn),9170

# From PubChem BioAssay
